# Measured values as given in PubChem BioAssay (Tox21).
# Inconclusive results are not listed. Where a call stands in place of a potency, no number is given. The source made the active and inactive calls. Unless noted, calls follow the shape of the dose curve; as a rule, active = well fitted inhibition curve with a large enough effect in the repeat runs (not every such curve was filed as active); inconclusive = weak or mixed curves; inactive = flat fitted curve, though single readings scatter.
# Tested on: not listed separately
# Test: qHTS assay to identify small molecule agonists of the TGF-beta/Smad signaling pathway (AID 1346859; active = well fitted activation curve with a large enough effect in the signal ratio in the repeat runs, not every such curve was filed as active; the % refers to the signal ratio)
# Conditions: SBE-bla HEK293T, TGF-beta/Smad beta-lactamase reporter, 5 h; series mostly up to 76.8 µM
# How it was run: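 Screening used HEK 293T SBE-bla cells at 4,000/well. Test agents: 5 hr, 37 C. Detection: FRET substrate, 2 hr RT, then excitation 405 nm with emissions at 460 and 530 nm.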
row,Structure (SMILES),outcome
1,C[C@]12CCC(=O)C(O)=C1CC[C@@H]1[C@@H]2CC[C@]2(C)C(=O)CC[C@@H]12,inactive
2,CCOC(=S)S,inactive
3,Brc1ccc(Oc2cc(Br)c(Br)cc2Br)c(Br)c1,inactive
4,O=C(O)CC[N+](=O)[O-],inactive
5,C=C(C)[C@H]1Cc2c(ccc3c2O[C@@H]2COc4cc(OC)c(OC)cc4[C@@H]2C3=O)O1,inactive
6,CNC(=O)Oc1cccc2c1OC(C)(C)O2,inactive
7,COP(=S)(OC)Oc1ccc([N+](=O)[O-])cc1,inactive
8,CCC(CC)Nc1c([N+](=O)[O-])cc(C)c(C)c1[N+](=O)[O-],inactive
9,CCCCOCCOP(=O)(OCCOCCCC)OCCOCCCC,inactive
10,CC(C)=CC1C(C(=O)OCc2coc(Cc3ccccc3)c2)C1(C)C (stereo unspecified),inactive
11,O=S(=O)(Oc1ccc(Cl)cc1)c1ccc(Cl)cc1,inactive
12,CCc1cccc(CC)c1N(COC)C(=O)CCl,inactive
13,NC(=S)Nc1ccccc1,inactive
14,Cc1ccc(N)c(N)c1,inactive
15,O=P(Oc1ccccc1)(Oc1ccccc1)Oc1ccccc1,inactive
16,CCC(C)c1ccc(O)cc1 (stereo unspecified),inactive
17,N#Cc1cc(Br)c(O)c(Br)c1,inactive

row,Structure (SMILES),outcome
1,Oc1cc(Cl)ccc1Oc1ccc(Cl)cc1Cl,inactive
2,C[C@]12CCC(=O)C[C@@H]1CC[C@@H]1[C@@H]2CC[C@]2(C)[C@@H](O)CC[C@@H]12,inactive
3,CCN(CC)N=O,inactive
4,Nc1ccc(-c2ccccc2)cc1,inactive
5,CCN(CC)C(=O)SCc1ccc(Cl)cc1,inactive
6,CN(C)c1ccc(C(=O)c2ccc(N(C)C)cc2)cc1,inactive
7,CCCCCCCCC(=O)NCc1ccc(O)c(OC)c1,inactive
8,Nc1c(Cl)cc([N+](=O)[O-])cc1Cl,inactive
9,Nc1ccc(-c2ccc(N)c(N)c2)cc1N,inactive
10,Clc1nc(Cl)nc(Cl)n1,inactive
11,C=CCN(CC=C)C(=O)C(Cl)Cl,inactive
12,CC(C)(C)c1ccccc1O,inactive
13,CC(C)(OOC(C)(C)c1ccccc1)c1ccccc1,inactive
14,CCC(C)(c1ccc(O)cc1)c1ccc(O)cc1,inactive
15,CCCCCCOC(=O)c1ccccc1C(=O)OCCCCCC,inactive
16,CCCCC(CC)COC(=O)Cl (stereo unspecified),inactive

# Biological target: Thyrotropin-releasing hormone receptor (Homo sapiens) (UniProt P34981)
# Sequence (P34981 whole entry, looked up): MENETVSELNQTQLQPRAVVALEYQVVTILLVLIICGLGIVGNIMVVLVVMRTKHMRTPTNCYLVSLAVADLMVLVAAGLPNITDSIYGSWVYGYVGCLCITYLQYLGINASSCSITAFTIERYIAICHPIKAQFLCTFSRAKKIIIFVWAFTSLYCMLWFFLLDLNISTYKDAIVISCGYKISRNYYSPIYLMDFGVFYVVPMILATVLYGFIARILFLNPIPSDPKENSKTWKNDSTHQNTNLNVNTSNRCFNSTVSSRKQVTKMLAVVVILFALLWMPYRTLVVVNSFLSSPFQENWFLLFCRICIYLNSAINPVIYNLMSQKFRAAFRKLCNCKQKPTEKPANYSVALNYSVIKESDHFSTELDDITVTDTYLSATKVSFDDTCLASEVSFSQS
# Test: qHTS assay to identify small molecule antagonists of the thyrotropin-releasing hormone receptor (TRHR) signaling pathway (AID 1346877)
# Conditions: TRHR-HEK293, TRH-induced calcium fluorescence, antagonist mode; series mostly up to 51.3 µM
# How it was run: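 TRHR-expressing HEK293 cells loaded with calcium dye for 2 h at 37 C; compounds pre-incubated 5 min at room temperature before TRH challenge at 1 nM final. Intracellular calcium fluorescence read kinetically for 3 min; 15 concentrations in triplicate.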
row,Structure (SMILES),Potency
1,O=C(Nc1ccc(Br)cc1)c1cc(Br)cc(Br)c1O,inactive
2,CCOCN(C(=O)CCl)c1c(C)cccc1CC,inactive
3,Brc1ccc(Oc2cc(Br)c(Br)cc2Br)c(Br)c1,inactive
4,C=C(C)[C@H]1Cc2c(ccc3c2O[C@@H]2COc4cc(OC)c(OC)cc4[C@@H]2C3=O)O1,inactive
5,CNC(=O)Oc1cccc2c1OC(C)(C)O2,inactive
6,COP(=S)(OC)Oc1ccc([N+](=O)[O-])cc1,inactive
7,Cc1cc(Cl)ccc1OCCCC(=O)O,inactive
8,CCC(CC)Nc1c([N+](=O)[O-])cc(C)c(C)c1[N+](=O)[O-],inactive
9,O=S(=O)(Oc1ccc(Cl)cc1)c1ccc(Cl)cc1,inactive
10,CCc1cccc(CC)c1N(COC)C(=O)CCl,inactive
11,NC(=S)Nc1ccccc1,inactive
12,O=[N+]([O-])c1c(Cl)c(Cl)c(Cl)c(Cl)c1Cl,inactive
13,O=P(Oc1ccccc1)(Oc1ccccc1)Oc1ccccc1,inactive
14,CCC(C)c1ccc(O)cc1 (stereo unspecified),inactive
15,N#Cc1cc(Br)c(O)c(Br)c1,inactive
16,CCN(CC)N=O,inactive
17,Nc1ccc(-c2ccccc2)cc1,inactive
18,CCN(CC)C(=O)SCc1ccc(Cl)cc1,inactive
19,CN(C)c1ccc(C(=O)c2ccc(N(C)C)cc2)cc1,inactive
20,O=c1oc2ccccc2c(O)c1C(CC(O)c1ccc(-c2ccc(Br)cc2)cc1)c1ccccc1 (stereo unspecified),inactive
21,Nc1c(Cl)cc([N+](=O)[O-])cc1Cl,inactive
22,Clc1nc(Cl)nc(Cl)n1,inactive
23,C=CCN(CC=C)C(=O)C(Cl)Cl,inactive
24,CC(C)(C)c1ccccc1O,inactive
25,CC(C)(OOC(C)(C)c1ccccc1)c1ccccc1,inactive
26,CCC(C)(c1ccc(O)cc1)c1ccc(O)cc1,inactive
27,CCCCCCOC(=O)c1ccccc1C(=O)OCCCCCC,inactive
28,CCCCC(CC)COC(=O)Cl (stereo unspecified),inactive
